Screening data as filed in PubChem.
This is a sample that favours compounds with a hit; in the whole collection about 1.3% have one here.
MRP1 act – MRP-1 activation; H69AR cells + doxorubicin, viability rescue, CellTiter-Glo; viability increase, % at 10 µM; actives 0.61% (n = 140,000); AID 799;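 active = viability gain under doxorubicin at or above a set limit, the compound median plus 3 SD, cut at about 4.7% in these data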;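 also: MRP-1 overexpressing cells given doxorubicin 25 µM after compound pretreatment; 18-22 h compound pretreatment then 72 h with doxorubicin before readout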
Phagocytosis inh – inhibitors of macrophage phagocytosis; J774A.1 macrophage IgG-bead phagocytosis, imaging; inhibition, % at 5 µM; actives 0.07% (n = 110,000); AID 1029;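 active = inhibition above the mean of the plate negative controls plus 5 SD, cut at about 13% in these data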;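 also: phagocytic index as fraction of beads internalized from green versus red external bead signal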
SDO1 yeast rescue – sdo1-depleted yeast growth rescue | S. cerevisiae sdo1-depleted JHY4D growth rescue, OD600 30 h; stronger effect = higher value; pdr5 snq2 efflux-pump mutant strain | z-score at 10 µM | actives 0.21% (n = 140,000) | AID 817;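 active = z-score above 3 at both the 24 hr and the 30 hr optical density reads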
CD11b adhes inh – inhibitors of human CD11b/CD18 binding to fibrinogen; P05107+P11215; K562 CD11b/CD18 adhesion to fibrinogen, ATPlite luminescence; Mn2+ added to activate the integrin; inhibition, % at 10 µM; actives 0.54% (n = 93,000);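 active = primary inhibition of 50% or more at 10 µM, then 40% or more on retest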
Target sequence (P05107 whole entry, looked up, other chains not shown): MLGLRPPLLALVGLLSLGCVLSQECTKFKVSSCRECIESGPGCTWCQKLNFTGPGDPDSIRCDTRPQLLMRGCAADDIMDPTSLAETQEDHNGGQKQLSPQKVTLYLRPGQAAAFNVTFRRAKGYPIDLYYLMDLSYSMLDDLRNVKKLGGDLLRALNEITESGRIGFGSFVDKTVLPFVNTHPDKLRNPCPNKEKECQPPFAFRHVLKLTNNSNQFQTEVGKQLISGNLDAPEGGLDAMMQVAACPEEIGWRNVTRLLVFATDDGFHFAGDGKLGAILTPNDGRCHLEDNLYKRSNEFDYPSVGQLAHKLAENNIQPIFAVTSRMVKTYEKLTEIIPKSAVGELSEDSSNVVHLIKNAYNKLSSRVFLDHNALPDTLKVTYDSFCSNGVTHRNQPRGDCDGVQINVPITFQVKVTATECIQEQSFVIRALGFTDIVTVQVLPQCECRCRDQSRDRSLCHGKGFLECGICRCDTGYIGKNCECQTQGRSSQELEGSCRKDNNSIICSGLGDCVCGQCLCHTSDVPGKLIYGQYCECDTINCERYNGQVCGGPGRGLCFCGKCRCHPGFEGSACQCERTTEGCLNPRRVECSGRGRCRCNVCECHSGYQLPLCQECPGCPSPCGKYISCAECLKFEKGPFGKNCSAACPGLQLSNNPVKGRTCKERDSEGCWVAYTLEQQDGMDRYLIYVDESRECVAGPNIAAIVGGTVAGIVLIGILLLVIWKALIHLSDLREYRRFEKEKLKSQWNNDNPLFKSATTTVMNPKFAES
CD11b adhes enh – increases human CD11b/CD18 adhesion to fibrinogen; activation, % at 10 µM; actives 0.07% (n = 93,000); P05107+P11215; AID 1499; K562 CD11b/CD18 adhesion to fibrinogen, ATPlite luminescence;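 active = 10 µM primary screen giving 50% or more activity, confirmed by 40% or more on retest at that dose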
MRP reversal – reverses drug resistance mediated by MRP; H69AR cells + 2 uM doxorubicin, CellTiter-Glo, 72 h; differential viability (reversal), % at 10 µM; actives 0.04% (n = 85,000); AID 602;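 active = viability drop by adding the cancer drug above about 55%, with treated viability meeting a 40% cutoff, limit read from the data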;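 also: larger differential means the compound sensitizes cells more to doxorubicin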
Hits are given with their value; – = inactive; · = no result shown.

SMILES | MRP1 act | Phagocytosis inh | SDO1 yeast rescue | CD11b adhes inh | CD11b adhes enh | MRP reversal
CCOCCCNc1ncnc2c1[nH]c1ccccc12 | – | – | – | – | – | –
O=C(O)c1ccc(COCC(F)(F)C(F)F)o1 | – | – | – | – | – | ·
CC1=NN(c2ccc(C)c(C)c2)C(=O)C1C(c1cccc(O)c1)C1C(=O)N(c2ccc(C)c(C)c2)N=C1C (configuration not stated) | – | · | – | · | · | ·
CCCCCCCN(C(=O)CCl)c1ccccc1C | – | – | – | – | – | ·
CC(=O)Nc1ccc(N/C=C/C(=O)c2ccco2)cc1 | – | – | – | – | – | –
Cc1oc(-c2ccc(Cl)cc2)nc1CN1CCCC(C(=O)NCc2cccnc2)C1 (configuration not stated) | – | – | – | 84.1 | – | –
COc1ccc(CN=C2NC(=O)CC(C(=O)Nc3ccc(F)cc3)S2)cc1 (configuration not stated) | 6.7 | – | – | – | – | ·
Cc1ccc(-c2csc(NC(=O)C3=COCCO3)n2)cc1 | – | – | – | – | – | ·
O=C(Cc1ccccc1F)Nc1cccc2cccnc12 | 5.9 | – | – | · | · | ·
O=C1C2CCCN2c2ccc(S(=O)(=O)N3CCOCC3)cc2N1Cc1ccccc1F (configuration not stated) | – | · | – | · | · | ·
CC(C)OCCCNC(=O)c1c(N)n(/N=C/c2cccs2)c2nc3ccccc3nc12 | – | – | – | – | 149 | ·
Cc1ccc(CSc2nc3ncccc3[nH]2)cc1 | – | · | – | · | · | –
COC(=O)c1c(F)c(F)c(NCCO)c(F)c1F | – | – | – | – | – | –
Cc1ccc(S(=O)(=O)N2CCN(C(=O)CN3CCOCC3)C2c2ccccc2)cc1 (configuration not stated) | – | – | – | – | – | –
Cc1ccc(-c2nc(-c3ccccc3)no2)cc1 | – | – | – | – | – | –
Cc1csc(C(C#N)C(=O)c2cc3ccccc3o2)n1 (configuration not stated) | 6.1 | · | – | · | · | –
CCn1c(SCc2nc(-c3ccc(Cl)cc3)no2)nnc1-c1ccco1 | – | · | – | 58.4 | – | –
O=C(CCNC(=O)Cn1ccc2ccccc2c1=O)NCCc1ccccc1Cl | 5.1 | – | – | · | · | ·
Cc1nn(Cc2c(Cl)cccc2Cl)c(C)c1NC(=O)c1cnn2c(C(F)F)cc(-c3ccccc3)nc12 | – | – | – | – | 116.1 | ·
CCOC(=O)Nc1ccc(C)cc1C | – | – | – | – | – | –
O=C1c2oc3ccc(Br)cc3c(=O)c2C(c2cccnc2)N1Cc1ccco1 (configuration not stated) | · | – | · | – | – | –
CCCCn1nnc(NC(=S)NC(=O)c2cccs2)n1 | 8.8 | – | – | – | – | ·
CC1CCC(NC(=O)c2ccc(NC(=O)c3ccc(=O)[nH]c3)cc2)CC1 (configuration not stated) | – | · | – | · | · | ·
CCCCOc1ccc(/C=C/C(=O)Nc2ccc([N+](=O)[O-])cc2C)cc1 | 5.8 | – | – | – | – | ·
CNC(=O)CSc1nnc(SCCC(=O)O)s1 | – | – | – | · | · | ·
SMILES | MRP1 act | Phagocytosis inh | SDO1 yeast rescue | CD11b adhes inh | CD11b adhes enh | MRP reversal
CCOC(=O)C1CCCN(Cc2ccc(O)c(OC)c2)C1 (configuration not stated) | – | – | – | – | – | –
O=C(Nc1ccc(Cl)c(C(F)(F)F)c1)C1CCCN(S(=O)(=O)c2cnc[nH]2)C1 (configuration not stated) | – | – | – | – | – | –
CC(C)CCn1c(=O)c2ccccc2n2c(CN(C)Cc3ccccc3)nnc12 | – | – | – | – | – | 61.5
COc1ccc(OC)c(NC(=O)c2cc3ccccc3o2)c1 | – | – | – | – | – | –
CCn1c(C)nc2cc(-c3nc4n(n3)Cc3ccccc3-4)ccc21 | – | – | – | 98.4 | – | –
COc1ccc2c(Cl)c(C(=O)NCCCn3ccnc3)sc2c1 | – | – | – | – | – | 78.6
COc1cc(/C=N/NC(=O)C23CC4CC(CC(C4)C2)C3)cc(Br)c1O | 14 | · | – | · | · | ·
COC(=O)c1cnn(-c2cc(Oc3ccccc3)ncn2)c1N | 5.7 | – | – | – | – | ·
O=C(CCSCCC(=O)NCCN1CCOCC1)NCCN1CCOCC1 | – | – | – | – | – | –
CC(C)(C)c1cc(Br)ccc1OCC(=O)Nc1ncn[nH]1 | 6.2 | – | – | – | – | –
